Only some compounds are listed: those with a hit (about 8.3% of all), similar ones and a draw of the others.
MCF10A rerep: induces DNA re-replication in MCF 10a normal breast cells; MCF 10A DNA re-replication, Hoechst nuclear intensity, 48 h; Potency, µM (titrated, usually from 46.1 µM), for inactives: at the highest dose activity, positive = re-replication, most hits filed as activators; AID 624296; 2.9% of 350,000 active; note: potency is the fitted concentration of half-maximal effect; % of control where 0% means no effect; nearly all actives have a fitted effect of over 50% in size
Giardia kill: Giardia lamblia killing; 0.15% of 340,000 active; Giardia lamblia trophozoite viability; activity change, % at 7.66 µM, hits read low; in the data active = activity change below about -80%; inconclusive = between about -30% and that limit;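 note: parasites exposed to compound for two days anaerobically before the ATP read; % is set by controls: 0 for no effect and ±100 for the full control effect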
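Trophozoite viability was measured as ATP-dependent luminescence, read 15-30 min after reagent addition. Before that, parasites at 100 cells/well were exposed to compounds for 48 h, anaerobically, at 37 deg C.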
VP16 counter: inhibits Gal4-VP16 luciferase reporter, ROR gamma counter-screen. Drosophila S2 Gal4-VP16 UAS-luciferase, luminescence, 20 h. 3.5% of 310,000 active. Potency, µM (series often up to 53.6 µM), without a hit: at the highest dose activity, negative = inhibition, usual class: inhibitors;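 note: Gal4-VP16 expression switched on by copper sulfate through the metallothionein promoter; potency is the fitted concentration of half-maximal effect; % is set by controls: 0 for no effect and ±100 for the full control effect; nearly all actives have a fitted effect of over 50% in size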
SW480 rerep: induces DNA re-replication in SW480 colon adenocarcinoma cells | SW480 DNA re-replication, Hoechst DNA content imaging, 48 h | Potency, µM (titrated, usually from 46.1 µM), inactives show at the highest dose re-replication activation, most hits filed as activators | 1.8% of 340,000 active | AID 624297; note: potency is the fitted concentration of half-maximal effect; % of control where 0% means no effect; nearly all actives have a fitted effect of over 55% in size
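Cells (250 per well) received 23 nL compound or DMSO by pin tool and were kept 48 hr at 37 C, 5% CO2. Nuclei were then stained with Hoechst for 40 min and scanned for DNA content.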
BCR signal inh: inhibitors of chronic active B-cell receptor signaling; ABC-DLBCL IkBa-CBG/CBR reporter, luminescence ratio, 4 h; Potency, µM (series often up to 46.1 µM), for the others: top-dose activity change, negative = inhibition, most hits filed as inhibitors; 0.05% of 340,000 active; active = well fitted inhibition curve with a large enough effect in the signal ratio, with a control signal flat, not every such curve was filed as active; inconclusive = small, poorly fitted or top-dose-only effect, or effect the other way, or a change in a side signal; the % refers to the signal ratio;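 note: potency is the fitted concentration of half-maximal effect; plate controls were basal doxycycline-induced cells for no effect and cells given 10 µM MG132 for full effect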
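TMD8 human ABC-DLBCL cells with doxycycline-inducible IκBα–green luciferase fusion and unfused red luciferase, in 0.5% FBS medium; compounds up to 46 uM, 4 h at 37C. Green/red luminescence ratio, filter-overlap corrected, fitted to concentration-response curves.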
RORgamma inh: inhibitors of mouse ROR gamma transcriptional activity; 5.4% of 310,000 active; Potency, µM (series often up to 53.6 µM), without a hit: at the highest dose activity change, negative = inhibition, usual class: inhibitors; P51450; AID 2551; Drosophila S2 Gal4-RORgamma UAS-luciferase reporter, 20 h; note: potency is the fitted concentration of half-maximal effect; % is set by controls: 0 for no effect and ±100 for the full control effect; nearly all actives have a fitted effect of over 60% in size
Target sequence (P51450 whole entry, looked up, the tested form may be a part): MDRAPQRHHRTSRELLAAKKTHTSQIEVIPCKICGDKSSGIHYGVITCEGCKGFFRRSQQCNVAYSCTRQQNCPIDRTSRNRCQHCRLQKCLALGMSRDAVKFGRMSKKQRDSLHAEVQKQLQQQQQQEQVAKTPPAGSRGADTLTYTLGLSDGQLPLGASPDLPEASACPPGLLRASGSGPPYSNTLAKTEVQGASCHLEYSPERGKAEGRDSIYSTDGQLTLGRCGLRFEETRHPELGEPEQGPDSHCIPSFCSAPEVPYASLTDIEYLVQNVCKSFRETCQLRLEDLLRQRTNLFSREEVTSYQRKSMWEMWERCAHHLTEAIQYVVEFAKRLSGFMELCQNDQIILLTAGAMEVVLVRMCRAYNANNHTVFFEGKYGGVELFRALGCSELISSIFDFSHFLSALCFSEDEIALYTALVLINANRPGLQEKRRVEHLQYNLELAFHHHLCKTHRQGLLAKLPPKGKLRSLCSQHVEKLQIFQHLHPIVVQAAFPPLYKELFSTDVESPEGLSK
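Drosophila S2 cells stably expressing Gal4-DBD/mouse RORγ fusion under metallothionein promoter plus UAS-luciferase; compound 1 h, then 700 uM CuSO4 induction for 20 h at ambient temperature; inhibition read as reduced luminescence.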
* hit, by the source's call; ? = inconclusive; · = not tested or not shown; [ ] = dose if it differs, or a comment. Unless noted, calls come from the whole dose curve; as a rule, active = well fitted curve in the direction sought with a large enough effect; inconclusive = small, poorly fitted or top-dose-only effect, or another doubt; inactive = no such curve, though single readings can be large; an effect the other way counts as inactive or inconclusive.

SMILES	MCF10A rerep	Giardia kill	VP16 counter	SW480 rerep	BCR signal inh	RORgamma inh
O=C(Nc1cccc(C(=O)Nc2ccc(Cl)cn2)c1)c1ccccc1	12%	-6	-4%	33%	?	21%
O=C(Nc1nccs1)C1CCN(S(=O)(=O)c2ccc(F)cc2)CC1	0%	0	-5%	11%	1%	5%
Cc1cc(OC(C)C(=O)Nc2ccncc2)ccc1Cl (stereo not drawn)	7%	3	11µM*	-22%	-2%	19%
Cc1cc(C(=O)NCC(=O)Nc2c(C)cccc2C)c2ccccc2n1	12%	?	·	-2%	0%	·
Cc1cccc(NC(=S)/N=C(\N)Nc2nc(C)c3ccccc3n2)c1	28%	-5	5µM*	-8%	0%	2.2µM*
O=[N+]([O-])c1ccc(O)c(/C=N/Nc2ccccc2Cl)c1	?	-5	?	-4%	?	?
COc1cc2c(C)nc3c(c(C)nn3-c3ccccc3)c2cc1OC	4%	9	3%	-2%	-3%	-4%
CS(=O)(=O)c1ccc(S(=O)CC(=O)OCc2ccccc2)c([N+](=O)[O-])c1 (stereo not drawn)	4.1µM*	8	4.5µM*	-40%	?	4.5µM*
CCOc1ccccc1NC(=S)NC(=O)C1CCCCC1	-1%	-13	6.3µM*	-2%	-6%	5.6µM*
CCc1ccc(NC(=S)Nc2cccc(OC)c2)cc1	15%	-2	?	6%	2%	7.9µM*
Cc1ccc(Sc2c([N+](=O)[O-])c(=O)n(C)c3ccccc23)cc1	5.8µM*	-26	7.1µM*	4%	?	11µM*
CNc1nc(SCc2ccc(C)cc2)nc2c1CCCC2	15µM*	-1	?	-1%	?	?
Cc1ccc2nc(-c3ccc(NC(=S)NC(=O)CC(C)C)cc3)sc2c1	25%	6	13%	0%	-14%	-1%
Cc1ccc(-n2c(C)n[nH]c2=S)cc1	1%	47	?	4%	-3%	11µM*
Nc1ccc(-c2ccc3ccccc3n2)cc1	·	·	11µM*	·	·	-20%
Cc1ccc(CNC(=O)COC(=O)CCC(=O)c2cccs2)cc1	0%	-6	9%	-3%	8%	-8%
CC(C)(C)c1ccc(OCCC(=O)NC2=NCCS2)cc1	0%	3	8.9µM*	3%	-5%	3.5µM*
Brc1cccc(CNc2nc3ccccc3n2CCN2CCCCC2)c1	?	-12	-20%	8%	?	4.5µM*
C=CCOc1ccc(Br)cc1/C=C1/SC(=Nc2ccc(C(=O)O)cc2)NC1=O	8.2µM*	-9	0%	-12%	?	-6%
O=C(NCCN1C(=O)S/C(=C\c2ccccc2Cl)C1=O)C1=COCCO1	7.3µM*	-23	·	?	-3%	·
CCN(CC)CCn1c2c(c(SCC(=O)Nc3ccccc3Cl)nc1=O)CCC2	0%	-13	·	-3%	-11%	·
Cc1cc(C)c(C)c(S(=O)(=O)N2CCN(C(=O)C3CCC3)CC2)c1C	-5%	3	·	-27%	-10%	·
Cc1ccsc1/C=N\NC(=O)c1ccc2c(c1)OCO2	9%	-3	?	-5%	?	7.1µM*
Cc1cccc(C)c1OCCNC(=O)C(=O)NCc1ccco1	2.9µM*	-3	5%	2.9µM*	-8%	7%
Nc1nonc1N/N=C\c1ccccc1	0%	4	-2%	-4%	-20%	14%
SMILES	MCF10A rerep	Giardia kill	VP16 counter	SW480 rerep	BCR signal inh	RORgamma inh
COc1ccc(CNC(=S)Nc2ccc(F)c(Cl)c2)cc1	?	6	?	0%	23%	7.1µM*
O=S(=O)(NNc1cccc(Cl)n1)c1ccc(Cl)cc1	-8%	-6	·	1%	0%	·
CCCNC(=O)c1ccc(N2CCC3(CC2)CC(c2cccc(Br)c2)=NO3)c(NC(=O)c2ccc(Br)cc2)c1	6%	-7	·	-5%	?	·
CC(C)Cn1c(=O)c(C(=O)N/N=C/c2cccc(F)c2)c(O)c2ccccc21	2%	1	0%	1%	-4%	-10%
COc1cccc(NC(=S)NN2CCN(C)CC2)c1	9%	0	-14%	-7%	4%	-18%
CC(C)C(c1nnnn1C(C)(C)C)N1CCC(Cc2ccccc2)CC1 (stereo not drawn)	21µM*	19	22µM*	7%	-3%	?
O=C(Nc1nnc(Cc2ccc([N+](=O)[O-])cc2)s1)c1ccc2c(c1)OCO2	-1%	5	2%	-80%	3%	-4%
CC1CCN(C(=O)C2COc3ccccc3O2)CC1 (stereo not drawn)	2%	1	·	-4%	2%	·
C=CCNC(=S)NNC(=O)C(CCCC)CC(C)(C)O (stereo not drawn)	4%	-25	5.6µM*	?	?	2.8µM*
O=C(NC(=S)N1CCc2ccccc21)C1CCC1	-1%	13	?	-6%	0%	2.8µM*
COc1ccc(NC(=O)CN(C)CC(=O)NCCc2ccc(F)cc2)cc1	3%	9	·	-9%	2%	·
CCOC(=O)CN1C(c2ccccc2O)Nc2ccc(Br)cc2C1c1ccccc1 (stereo not drawn)	6%	-1	7.1µM*	-2%	?	-95%
Nc1nc(CN2CCN(C(c3ccccc3)c3ccccc3)CC2)nc(Nc2ccccc2)n1	?	8	?	2%	-4%	3.2µM*
COc1cc([C@@H]2C[C@H]3CN(c4ccccc4)C(=O)[C@]34CCCN24)cc(OC)c1OC	18µM*	-5	3%	-3%	-17%	0%
O=C(/C=C/c1ccco1)Oc1cccc2cccnc12	5%	-5	4.5µM*	?	?	1.4µM*
COc1ccc(Oc2ccc(/C=C/C(=O)c3cccc(OC)c3)cc2[N+](=O)[O-])cc1	6.5µM*	-2	?	?	-5%	?
c1ccc(COc2ccc(CNCc3cccs3)cc2)cc1	?	7	16µM*	-12%	?	?
Cc1ccccc1C[C@H](C(=O)O)N1C(=O)c2ccc(C(=O)O)cc2C1=O	·	·	-4%	·	2%	-16%
O=C1CC2c3ccccc3C1C1C(=O)N(CCO)C(=O)C21 (stereo not drawn)	1%	4	6%	-12%	-5%	2%
Clc1ccc(N2COC3c4cccc5cccc(c45)C32)cc1 (stereo not drawn)	4%	4	?	0%	2%	12%
O=C1CS/C(=N/N=C2C3CC4CC(C3)CC2C4)N1	-4%	-17	3.2µM*	-6%	16%	4.5µM*
CCOC(=O)C1CCN(C(=O)Cn2c(=O)oc3cc(S(=O)(=O)N4CCCC4)ccc32)CC1	-3%	-11	-4%	-22%	4%	3%
COc1ccc(-c2cn3cc(C(F)(F)F)cc(Cl)c3n2)cc1	24%	-16	0%	18µM*	?	-3%

Screens deposited in PubChem BioAssay by National Center for Advancing Translational Sciences (NCATS).
